APP 5UTR inh: APP translation inhibition; SH-SY5Y APP 5'UTR-luciferase reporter, luminescence; inhibition, % at 2 µM; hit rate 0.82% among 190,000; AID 1285;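 active means inhibition above a set limit, derived from the sample mean plus 3 SD, cut at about 45% in these data; inconclusive means one replicate passes the limit while the other fails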
aSyn UTR inh: MLPCN primary screen, SNCA 5' untranslated region; alpha-synuclein 5'UTR reporter, inhibitor activity; inhibition, % (tested at 7.5 µM); hit rate 0.82% among 300,000; AID 1813; in the data active means inhibition above about 60%; inconclusive means no clear call, values can overlap the other calls;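 further: H4 neuroglioblastoma cells stably carrying SNCA 5'UTR luciferase fusion; 0% = DMSO wells and 100% = positive control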
KLF5 inhibitor: suppresses KLF5 promoter-driven expression; DLD-1 KLF5 promoter-luciferase reporter, luminescence; inhibition, % at 5 µM; hit rate 0.23% among 290,000; AID 1700;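 active means inhibition above a per-plate limit of that plate's mean compound inhibition plus 3 SD, cut at about 60% in these data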;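 further: 0% = DMSO wells and 100% = LY294002 at 200 µM; higher means less KLF5 promoter-driven luciferase light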
IEC-6 tox: kills IEC-6 intestinal cells in KLF5 counter-screen; IEC-6 cytotoxicity, luminescence viability; inhibition, % at 5 µM; hit rate 0.78% among 290,000; AID 1825; in the data active means inhibition above about 22%;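 further: 0% = plate median of test compound wells and 100% = cytotoxic reference compound wells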
BaF3 parental: reduces parental Ba/F3 cell viability, JAK2V617F counter-screen | CellTiter-Glo ATP luminescence | inhibition, % at 5.6 µM | hit rate 1.1% among 220,000 | AID 1486;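 active means inhibition above a per-campaign cutoff, the mean inhibition of all tested compounds plus 3 SD, cut at about 27% in these data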;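 further: 0% = DMSO wells and 100% = JAK Inhibitor I control wells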
Ba/F3 V617F tox: reduce viability of Ba/F3 cells dependent on JAK2V617F; Ba/F3 EpoR-JAK2V617F viability, ATP luminescence; inhibition, % at 5.6 µM; hit rate 1.1% among 220,000; AID 1446;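 active means inhibition above the campaign mean plus 3 SD over all tested compounds, cut at about 24% in these data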;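 further: cytokine-independent growth of Ba/F3 cells driven by EpoR plus mutant JAK2; 0% = DMSO-treated cells and 100% = JAK inhibitor I control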
BaF3 tox 2: parental Ba/F3 viability inhibition for JAK2V617F counter-screen; hit rate 31% among 580; AID 1520; inhibition, % at 5.6 µM; shares compounds with Ba/F3 V617F tox; CellTiter-Glo luminescence; cells kept alive by added IL-3;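 active means cell growth inhibition above the hit limit set in the earlier mutant JAK2 cell screen, cut at about 27% in these data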;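 further: plate controls were DMSO-treated cells for no effect and JAK Inhibitor I control wells for full effect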
JAK2V617F conf: confirmation: loss of viability in JAK2V617F-dependent Ba/F3 cells; shares compounds with Ba/F3 V617F tox; Ba/F3 EpoR-JAK2V617F viability, CellTiter-Glo luminescence; inhibition, % at 5.6 µM; hit rate 66% among 580;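 active means mean inhibition above the hit cutoff derived in the earlier primary screen, cut at about 25% in these data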;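 further: 0% = DMSO-treated cells and 100% = JAK inhibitor I control wells; higher means lower luminescence from reduced cell ATP and viability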
* = called active by the depositor. Sampled rows, rich in hits. Any-hit rate of the full collection: about 2.2%.

For CC(C)(C)c1cc(NC(=O)CCl)n(-c2ccccc2)n1 the results were aSyn UTR inh -60, KLF5 inhibitor 2, IEC-6 tox -8, BaF3 parental -9, Ba/F3 V617F tox 30*, BaF3 tox 2 -5 and JAK2V617F conf 81*.
Cc1cc(=O)[nH]c(SCC(=O)Nc2ccccc2C)n1 was read as APP 5UTR inh -9, aSyn UTR inh -23, KLF5 inhibitor -2, IEC-6 tox -6, BaF3 parental 5 and Ba/F3 V617F tox 0.
Screening Cc1ccc(Cn2c(C(C)Nc3nc(-c4ccc(C)cc4)cs3)nc3cc(Cl)c(Cl)cc32)cc1 (stereo not drawn) returned aSyn UTR inh -4, KLF5 inhibitor -18 and IEC-6 tox -9.
COc1ccc(-c2cnnc(N/N=C/c3ccc(O)c(O)c3)n2)cc1 was read as APP 5UTR inh -12, aSyn UTR inh -90, KLF5 inhibitor 14, IEC-6 tox 0, BaF3 parental 11, Ba/F3 V617F tox 47*, BaF3 tox 2 83* and JAK2V617F conf 100*.
CC(C)Oc1ccc(CN=C(N)N=C(N)N)cc1Cl was read as APP 5UTR inh -7, aSyn UTR inh 14, KLF5 inhibitor -27, IEC-6 tox -9, BaF3 parental 2, Ba/F3 V617F tox 30*, BaF3 tox 2 40* and JAK2V617F conf 65*.
CC1=CC(C)(C)Nc2ccc(OC(=O)c3ccco3)cc21 was read as APP 5UTR inh 37, aSyn UTR inh 13, KLF5 inhibitor -12, IEC-6 tox -4, BaF3 parental 0, Ba/F3 V617F tox 43*, BaF3 tox 2 37* and JAK2V617F conf 83*.
CN(c1ccccc1)S(=O)(=O)c1cccc(C(=O)NCCc2ccc(O)c(O)c2)c1 was read as APP 5UTR inh -4, aSyn UTR inh 7, KLF5 inhibitor -9, IEC-6 tox 12, BaF3 parental 7, Ba/F3 V617F tox 32*, BaF3 tox 2 4 and JAK2V617F conf 67*.
For CC(C)CCNC(=O)NC(=O)COc1ncnc2sccc12 the results were APP 5UTR inh 5, aSyn UTR inh 22, KLF5 inhibitor -4, IEC-6 tox -6, BaF3 parental 96* and Ba/F3 V617F tox -5.
O=C(Nc1ccccc1)C1=C[C@H](c2ccc3c(c2)OCO3)C[C@H](OCc2ccc(CO)cc2)O1 was read as APP 5UTR inh -12, aSyn UTR inh -59, KLF5 inhibitor -29, IEC-6 tox 3, BaF3 parental -1 and Ba/F3 V617F tox 3.
Screening CCOc1ccc(/C=C(/NC(=O)c2ccc(Cl)cc2)C(=O)O)cc1OCC returned aSyn UTR inh -86, KLF5 inhibitor 10, IEC-6 tox 4, BaF3 parental -1 and Ba/F3 V617F tox -4.
`CCN1C(=O)[C@H]2[C@@H](c3ccc(-c4ccccc4)cc3)N[C@@](CC(C)C)(C(=O)OC)[C@H]2C1=O` gave aSyn UTR inh 25.
For C=CCNC(=S)N1CCN(Cc2ccccc2)CC1 the results were APP 5UTR inh 28, aSyn UTR inh 11, KLF5 inhibitor -32, IEC-6 tox -3, BaF3 parental 2 and Ba/F3 V617F tox -2.
O=C(NNC(=O)c1ccc([N+](=O)[O-])o1)c1ccccc1 was read as APP 5UTR inh -12, aSyn UTR inh -34, KLF5 inhibitor -7, IEC-6 tox 2, BaF3 parental -4 and Ba/F3 V617F tox -2.
For CSCc1cc(N(C)C)nc(SCc2ccc(Cl)c(Cl)c2)n1 the results were APP 5UTR inh -8, aSyn UTR inh 36, KLF5 inhibitor 26, IEC-6 tox -2, BaF3 parental 1, Ba/F3 V617F tox 42*, BaF3 tox 2 -3 and JAK2V617F conf 1.
For Cc1nc(NCc2ccccc2)[nH]c(=O)c1CCC(C)C the results were APP 5UTR inh -1, aSyn UTR inh -24, KLF5 inhibitor 13, IEC-6 tox 4, BaF3 parental -4, Ba/F3 V617F tox 53*, BaF3 tox 2 -1 and JAK2V617F conf -3.
`Oc1ccc(/C=N/Nc2nc(N3CCCC3)nc(N3CCCC3)n2)cc1O` gave APP 5UTR inh -7, aSyn UTR inh -24, KLF5 inhibitor -11, IEC-6 tox 1, BaF3 parental 5, Ba/F3 V617F tox 46*, BaF3 tox 2 71* and JAK2V617F conf 98*.

From PubChem BioAssay
